Laboratory results as given in publication PMC9838217, “Structure of SALL4 zinc finger domain reveals link between AT-rich DNA binding and Okihiro syndrome”.
Numbering of substitutions follows the chain as printed.

Columns and labels:
[1] = target: T1, SALL4 ZFC4 R900W (HT-SELEX) (Mus musculus, UniProt Q8BX22 870-940, R900W); assay: HT-SELEX; high values mean tight binding; settings: protein: recombinant; vector His6-GST; dsDNA, one strand shown
T1 sequence: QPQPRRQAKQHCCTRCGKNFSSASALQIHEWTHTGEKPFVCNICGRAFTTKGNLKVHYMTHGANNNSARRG
In short: (§1)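 Purified recombinant mouse SALL4 zinc finger cluster 4 (residues 870–940, 1 µg) and library DNA (1.5 µg first cycle, 200 ng later) were incubated for 10 min at room temperature in 100 µl of 10 mM Tris–HCl pH 7.5, 50 mM NaCl, poly(dI-dC) and DTT. After Ni2+ bead capture and up to 6 triplicate cycles of selection, DNA was MiSeq-sequenced and scanned for 6-mers. Binding signal is the fold change in each canonical k-mer's read fraction relative to the initial random library.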

[2] = target: T2, SALL4 ZFC4 G921D (HT-SELEX) (Mus musculus, UniProt Q8BX22 870-940, G921D); assay: HT-SELEX; high values mean tight binding; settings: protein: recombinant; vector His6-GST; dsDNA, one strand shown
T2 sequence: T1 sequence with W31R, G52D
In short: as §1

Sequence	binding signal [1] [fold-change vs cycle 0]	binding signal [2] [fold-change vs cycle 0]
GGCGGA	0.12 ± 0.0101	0.238 ± 0.0604
CGCCGC	0.0234 ± 0.0032	0.091 ± 0.0475
GTCGCA	0.215 ± 0.0161	0.341 ± 0.0831
CTGTGC	0.34 ± 0.0263	0.471 ± 0.046
GCGCCA	0.0557 ± 0.0063	0.143 ± 0.0639
GCACGA	0.281 ± 0.0197	0.432 ± 0.0801
GGCAAC	0.322 ± 0.0219	0.438 ± 0.0577
CGGTGC	0.129 ± 0.00419	0.238 ± 0.0719
CCGACG	0.143 ± 0.00739	0.255 ± 0.0634
AGCGCG	0.0579 ± 0.00565	0.159 ± 0.0595
GCTCGA	0.308 ± 0.00752	0.475 ± 0.0642
AAGGCC	0.32 ± 0.0161	0.435 ± 0.0818
CGCAGA	0.265 ± 0.0309	0.379 ± 0.0778
GCAGAC	0.369 ± 0.0281	0.48 ± 0.0825
GTGGCA	0.276 ± 0.00829	0.424 ± 0.0569
AACGGC	0.225 ± 0.0115	0.356 ± 0.0593
GGACCC	0.246 ± 0.0211	0.387 ± 0.0656
CGGGCC	0.0506 ± 0.00629	0.15 ± 0.0772
GGCCAC	0.126 ± 0.019	0.253 ± 0.0792
CCGCCA	0.105 ± 0.00392	0.218 ± 0.0543
GTGCCA	0.266 ± 0.0277	0.416 ± 0.0672
ACCCCG	0.242 ± 0.00886	0.353 ± 0.0765
CAAGCG	0.313 ± 0.0138	0.452 ± 0.0669
CCGCTA	0.299 ± 0.0278	0.434 ± 0.0518
GGTCGA	0.33 ± 0.0136	0.48 ± 0.0759
CACCCC	0.309 ± 0.0175	0.407 ± 0.058
CCGCTC	0.151 ± 0.0178	0.273 ± 0.0659

Sequence	binding signal [1] [fold-change vs cycle 0]	binding signal [2] [fold-change vs cycle 0]
ACGGGG	0.257 ± 0.00971	0.37 ± 0.0678
CAGCGC	0.0744 ± 0.00642	0.177 ± 0.0788
GGCGAC	0.0863 ± 0.00668	0.208 ± 0.0638
ATCGCC	0.24 ± 0.00657	0.401 ± 0.088
CGTCGA	0.282 ± 0.0144	0.423 ± 0.0617
CGCGGC	0.0238 ± 0.000376	0.0986 ± 0.055
ACGCTC	0.345 ± 0.00842	0.503 ± 0.071
CCGGAG	0.255 ± 0.0305	0.352 ± 0.0596
CCCCGC	0.0783 ± 0.012	0.179 ± 0.0709
AGCCGA	0.263 ± 0.0162	0.384 ± 0.065
AGTCGG	0.367 ± 0.00833	0.499 ± 0.0416
CGGACG	0.164 ± 0.00531	0.264 ± 0.055
AGGCGC	0.0722 ± 0.0162	0.185 ± 0.0792
ACAGGC	0.338 ± 0.0213	0.472 ± 0.0921
CTGGCC	0.139 ± 0.00982	0.255 ± 0.0712
CGTCGC	0.097 ± 0.00631	0.194 ± 0.077
ATGCCG	0.222 ± 0.0038	0.36 ± 0.0731
GCCTCC	0.209 ± 0.0253	0.334 ± 0.0802
CGCGGA	0.105 ± 0.00959	0.199 ± 0.0519
CCAGGG	0.305 ± 0.0286	0.408 ± 0.0718
CGGCTC	0.124 ± 0.00754	0.242 ± 0.0735
CACGGC	0.114 ± 0.0156	0.228 ± 0.0664
CAGGGC	0.185 ± 0.0225	0.31 ± 0.0787
CTCGCC	0.139 ± 0.00418	0.273 ± 0.0725
AAGCGG	0.29 ± 0.026	0.396 ± 0.0731
AGGCGG	0.136 ± 0.00959	0.264 ± 0.0731
CGGACC	0.198 ± 0.0105	0.315 ± 0.0637

Sequence	binding signal [1] [fold-change vs cycle 0]	binding signal [2] [fold-change vs cycle 0]
GCAGCA	0.247 ± 0.0238	0.368 ± 0.0645
GCATGC	0.3 ± 0.0114	0.437 ± 0.0507
AAGCCC	0.353 ± 0.015	0.475 ± 0.062
AGCTCG	0.347 ± 0.0155	0.487 ± 0.0527
AGCGGA	0.313 ± 0.018	0.432 ± 0.054
CGCGAA	0.201 ± 0.0239	0.315 ± 0.0749
CCCGCA	0.139 ± 0.0116	0.246 ± 0.066
GGCCCC	0.0767 ± 0.0129	0.183 ± 0.0665
AGCGCT	0.189 ± 0.0213	0.343 ± 0.109
ACGCTG	0.298 ± 0.0226	0.41 ± 0.058
CCGGCA	0.108 ± 0.00217	0.221 ± 0.0662
TCGCGA	0.248 ± 0.0259	0.374 ± 0.0699
CTGCCA	0.304 ± 0.0171	0.451 ± 0.0863
CGTTGC	0.331 ± 0.00332	0.435 ± 0.0499
CAGCGG	0.136 ± 0.019	0.242 ± 0.0833
GGTGCA	0.359 ± 0.0169	0.479 ± 0.0732
CGCACA	0.229 ± 0.0112	0.353 ± 0.0588
CGAGCC	0.138 ± 0.0111	0.272 ± 0.0858
GTGTTA	1.37 ± 0.0667	1.31 ± 0.0659
AGTCGC	0.244 ± 0.0172	0.386 ± 0.0654
AGCCCC	0.191 ± 0.0184	0.329 ± 0.0672
CACGGG	0.253 ± 0.0129	0.366 ± 0.0584
CCGCAG	0.123 ± 0.0191	0.234 ± 0.0772
GGGACC	0.257 ± 0.0113	0.386 ± 0.0917
ACGTGC	0.314 ± 0.00898	0.439 ± 0.0607
AGCGGC	0.0644 ± 0.00817	0.177 ± 0.0591
